# Source: the supplement of paper PMC6555819
# What was measured:
# Assay in all cases: PBM binding z-score (relative to random genomic background probes); higher = stronger binding; sequences stand for … in GC…GCGATTGACAGCGTAGAATGAAGG
# [1] = tested on: FXR:RXRa (NR concentration 270 nM, RXRa partner concentration 90 nM)
# Summary of the method: (§1)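 Each nuclear receptor dimer, without ligand, was incubated for 1 h on custom Agilent 4×180K protein-binding microarrays. Binding was detected with antibodies against each partner (one per run), and scanned fluorescence was regression-normalized. The binding z-scores are referenced to random human genomic background probes.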
# [2] = tested on: LXRa:RXRa (NR concentration 270 nM, RXRa partner concentration 90 nM)
# Summary of the method: as §1
# [3] = tested on: LXRa homodimer (NR concentration 270 nM)
# Summary of the method: as §1
# [4] = tested on: LXRb:RXRa (NR concentration 270 nM, RXRa partner concentration 90 nM)
# Summary of the method: as §1
# [5] = tested on: LXRb homodimer (NR concentration 270 nM)
# Summary of the method: as §1
# [6] = tested on: PPARa:RXRa (NR concentration 270 nM, RXRa partner concentration 90 nM)
# Summary of the method: as §1
# [7] = tested on: PPARg:RXRa 270nM:90nM, anti-RXR (NR concentration 270 nM, RXRa partner concentration 90 nM)
# Summary of the method: as §1
# [8] = tested on: PPARg:RXRa 30nM:10nM, anti-RXR (NR concentration 30 nM, RXRa partner concentration 10 nM)
# Summary of the method: as §1
# [9] = tested on: PPARg:RXRa 90nM:30nM, anti-RXR (NR concentration 90 nM, RXRa partner concentration 30 nM)
# Summary of the method: as §1
# [10] = tested on: PPARg:RXRa DBDmut IVT, anti-RXR (DBD mutation: RXRa K156A/R161A, NR concentration 270 nM, RXRa partner concentration 90 nM)
# Summary of the method: as §1
# [11] = tested on: PPARg:RXRa IVT, anti-PPARg (NR concentration 270 nM, RXRa partner concentration 90 nM)
# Summary of the method: as §1
# [12] = tested on: PPARg DBDmut:RXRa IVT, anti-PPARg (DBD mutation: PPARg1 K132A/R137A, NR concentration 270 nM, RXRa partner concentration 90 nM)
# Summary of the method: as §1
# [13] = tested on: PPARg DBDmut IVT, anti-PPARg (DBD mutation: PPARg1 K132A/R137A, NR concentration 270 nM)
# Summary of the method: as §1
# [14] = tested on: PPARg homodimer (NR concentration 180 nM)
# Summary of the method: as §1
# [15] = tested on: PXR:RXRa (NR concentration 270 nM, RXRa partner concentration 90 nM)
# Summary of the method: as §1
# [16] = tested on: PXR homodimer (NR concentration 270 nM)
# Summary of the method: as §1
# [17] = tested on: RARa:RXR (NR concentration 270 nM, RXRa partner concentration 90 nM)
# Summary of the method: as §1
# [18] = tested on: RARa homodimer (NR concentration 270 nM)
# Summary of the method: as §1
# [19] = tested on: RARb:RXRa (NR concentration 270 nM, RXRa partner concentration 90 nM)
# Summary of the method: as §1
Sequence,PBM binding z-score [1],PBM binding z-score [2],PBM binding z-score [3],PBM binding z-score [4],PBM binding z-score [5],PBM binding z-score [6],PBM binding z-score [7],PBM binding z-score [8],PBM binding z-score [9],PBM binding z-score [10],PBM binding z-score [11],PBM binding z-score [12],PBM binding z-score [13],PBM binding z-score [14],PBM binding z-score [15],PBM binding z-score [16],PBM binding z-score [17],PBM binding z-score [18],PBM binding z-score [19]
ACTAGAAGGCCAAGGGTCACTCAAGATTAGTCCG,3.27,3.28,0.426,3.25,-0.267,4.51,7.08,5.69,7.96,0.756,3.55,0.734,-0.0604,5,3.73,0.235,5.15,1.18,3.92
CCTTACGGGTCACGGTTATAGCACGGGTGGTACG,5.96,4.01,0.000447,3.23,-0.179,5.56,5.89,2.69,4.69,3,4.79,0.0456,-0.518,2.07,3.68,-0.0861,4.84,0.629,4.37
CAAAGTAGGTCACCGGAAGGTCAAAGTCCGCATG,6.09,6.41,5.29,5.63,1.43,6.43,8.21,6.7,8.45,8.84,9.1,4.14,2.62,6.69,6.22,1.73,7.55,2.1,5.39
CATACACGGTCAGCTAGGCCAGAGTAGGGACGGC,0.00236,0.294,-0.0294,-0.523,0.421,-0.409,-0.257,-0.34,-0.382,-0.275,0.556,0.102,0.44,0.0796,-0.388,-0.264,-0.295,0.385,2.49
ACTTACGGGTCAAGGAGGTTATAGCACGCGTATA,6.35,4.93,1.1,4.17,0.922,5.72,5.1,2.1,3.84,2.9,3.94,1.06,0.844,2.7,4.24,1.47,4.99,1.24,4.09
ATCGAACGGTCGAGGTGAGTATAGAGAAAGGGAA,-0.0198,-0.0653,-0.353,-0.34,-0.587,0.105,-0.114,-0.342,-0.333,-0.731,0.523,0.835,-0.166,0.13,-0.26,-0.544,-0.1,-0.343,1.19
TCATATAGGTAATAAAGGTGAAAGTCGGCATCTA,1.82,2.15,0.741,1.79,0.336,3.1,4.44,4.71,4.65,3.99,3.74,0.942,1.43,2.01,1.34,0.488,2.02,1.77,1.6
CCTACTGGGCCAAAACGGTCATTGATGCCGATAA,-0.421,-0.427,0.0364,-0.333,-0.867,0.309,0.904,-0.186,0.162,2.93,2.65,0.0613,0.25,0.299,-0.497,-0.344,-0.365,-0.523,0.875
CTAACTAGGTCAAGGTCAAAGTCGGTTTGTGCCA,6.55,5.3,4.54,4.54,1.41,6.04,7.82,7.09,8.36,8.82,8.88,2.1,2.34,2.99,5.04,1.89,4.65,0.786,5
TCATATAGGTGAAAGGTGAAAGTCGGTGTGGTAA,2.9,2.52,0.284,2.76,0.0843,6.44,9.98,10.2,12.3,7.6,7.55,3.38,1.28,3.1,3.01,0.351,4.34,1.1,2.78
TCTTGTAGATCAAAGCTTAAGAAAGCCGAAGCCT,-0.314,0.0464,-0.571,-0.365,-0.532,0.317,1.5,2.55,2.08,1.63,0.218,-0.031,-0.413,-0.405,-0.275,-0.758,-0.177,-0.517,-0.506
ACTAGGAGGACAAAGGTCAGAGCTACGCCAGTGA,4.32,4.18,1.5,3.58,0.612,5.33,8.36,7.87,8.99,2.03,4.63,0.268,-0.394,4.52,3.9,0.46,5.08,2.86,4.54
TTACCAAGGTAAAAGGTCGTTGATGCACGCCTTG,2.52,2.49,0.274,2.25,0.0385,4.46,6.8,5.65,6.87,0.76,3.59,0.399,0.573,1.67,3.07,0.505,4.08,0.101,2.28
CGTCCAAGGTCAGCAGGTGAGTGAAAGCGACGTG,5.14,3.02,-0.383,2.08,-0.689,4.13,3.7,0.511,2.24,2.8,3,-0.33,-0.746,3.15,2.41,0.206,3.32,0.593,4.87
CAAACTAGGTCAAAGGTCAACGTCGAGCCAACCA,8.3,7.18,5.23,7.01,2.37,7.5,11.3,13.9,14.4,8.88,9.1,3.12,5.08,10.7,7.11,1.82,9.16,5.04,5.88
